Assay results: PubChem BioAssay (EPA / NIEHS)
Active and inactive are the calls of the source. Rule for the calls: active = hit-call score of the fitted dose curve at least 0.9, where 1 is the maximum; inactive = score below 0.9.

What was measured:
[1] = ATG_ISRE_CIS: Attagene CIS-FACTORIAL HepG2 Assay for human Interferon Regulatory Factor 1 (IRF1) binding to an Interferon-Stimulated Response Element (ISRE) (AID 2282948); details: HepG2 ISRE cis-reporter (Attagene), mRNA transcription readout; actives raise or lower the signal
How it was run: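 Quantitation relies on labelled RT-PCR fragments separated by capillary electrophoresis. Human HepG2 cells bearing cis-promoter reporter constructs were treated 24 h; DMSO served as baseline for bidirectional fitting.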

[2] = ATG_M_06_CIS: Attagene CIS-FACTORIAL HepG2 Assay for M06 Transcription Factor (Internal Marker) (AID 2282950); details: HepG2 Attagene CIS-FACTORIAL M06 internal marker reporter; actives raise or lower the signal
How it was run: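 Cells (HepG2, transiently carrying cis-driven reporter units) receive chemical for 24 h before RNA isolation. Reporter cDNA is PCR-amplified, FAM-labelled by primer extension, HpaI-digested and sized on a capillary analyser.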

[3] = target: Hypoxia-inducible factor 1-alpha (Homo sapiens) (UniProt Q16665); assay: ATG_HIF1a_CIS: Attagene CIS-FACTORIAL HepG2 Assay for human Hypoxia Inducible Factor 1 (HIF1A) (AID 2282951); details: HepG2 Attagene cis-factorial HIF1a reporter transcription; actives raise or lower the signal
How it was run: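 Measures endogenous transcription-factor activity through cis-regulated reporter mRNA in HepG2. Cells dosed 24 h; transcripts quantified by RT-PCR with 6-FAM-labelled products separated by capillary electrophoresis; DMSO serves as negative control.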

[4] = target: Hepatocyte nuclear factor 6 (Homo sapiens) (UniProt Q9UBC0); assay: ATG_HNF6_CIS: Attagene CIS-FACTORIAL HepG2 Assay for human Hepatocyte Nuclear Factor 6 (HNF6) (AID 2282952); details: HepG2 Attagene cis-factorial HNF6 reporter transcription; actives raise or lower the signal
How it was run: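 HepG2 cells transiently transfected with cis-element-driven multiplexed reporter units measuring endogenous transcription factor activity. After 24 h exposure, reporter mRNA quantified by RT-PCR, FAM-labelled fragments and capillary electrophoresis; bidirectional fitting versus DMSO.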

[5] = target: Heat shock factor protein 1 (Homo sapiens) (UniProt Q00613); assay: ATG_HSE_CIS: Attagene CIS-FACTORIAL HepG2 Assay for human Heat Shock Transcription Factor 1 (HSE) (AID 2282953); details: HepG2 HSE cis-reporter, Attagene RNA transcription; actives raise or lower the signal
How it was run: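 Liver-derived HepG2 cells carry transiently introduced multiple reporter units governed by cis promoters. Reporter RNA measured 24 h post-dose through reverse transcription, PCR amplification, fluorescent labelling and capillary electrophoresis, normalised to DMSO.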

[6] = ATG_MRE_CIS: Attagene CIS-FACTORIAL HepG2 Assay for human Metal Responsive Element (MRE) (AID 2282954); details: HepG2 MRE cis-reporter transcription, Attagene multiplex; actives raise or lower the signal
How it was run: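 Fluorescent reporter fragments separated by capillary electrophoresis give mRNA induction for the MRE unit after 24 h treatment of transfected HepG2 cells. Endogenous transcription-factor activity is read; DMSO serves as negative control and baseline.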

[7] = ATG_PBREM_CIS: Attagene CIS-FACTORIAL HepG2 Assay for human Phenobarbital-responsive Enhancer Module (PBREM) (AID 2282955); details: HepG2 PBREM cis-reporter, Attagene multiplexed transcription; actives raise or lower the signal
How it was run: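 Fluorescence of labelled reporter cDNA fragments, resolved by capillary electrophoresis, gives mRNA induction in transfected HepG2 cells treated for 24 h; DMSO serves as negative control and baseline.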

[8] = target: Paired box protein Pax-6 (Homo sapiens) (UniProt P26367); assay: ATG_Pax6_CIS: Attagene CIS-FACTORIAL HepG2 Assay for human Paired Box 6 (PAX6) (AID 2282956); details: HepG2 CIS-FACTORIAL PAX6 reporter transcription, RNA readout; actives raise or lower the signal
How it was run: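 After twenty-four hours of chemical exposure, transfected HepG2 cells are harvested for RNA. Cis-promoter reporter transcripts are amplified, fluorescently labelled and sized by capillary electrophoresis, with gain and loss of signal scored against DMSO.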

[9] = ATG_PXRE_CIS: Attagene CIS-FACTORIAL HepG2 Assay for human Pregnane X Receptor Element (PXRE) (AID 2282957); details: HepG2 Attagene CIS-FACTORIAL PXRE reporter, mRNA; actives raise or lower the signal
How it was run: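 HepG2 cells transiently transfected with cis-element-driven multiplexed reporter units; after 24 h chemical exposure, reporter mRNA measured by RT-PCR, 6-FAM labelling, HpaI digestion and capillary electrophoresis. Bidirectional fitting relative to DMSO.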

[10] = ATG_PPRE_CIS: Attagene CIS-FACTORIAL HepG2 Assay for human Peroxisome Proliferator-activated Response Element (PPRE) (AID 2282958); details: HepG2 PPRE cis-element reporter, Attagene transcription factor profiling; actives raise or lower the signal
How it was run: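 Cells are first transfected transiently with the multiplexed reporter library, then dosed for 24 h. Total RNA is reverse-transcribed, amplified, fluorescently end-labeled and HpaI-cut before capillary electrophoresis; activity is fitted bidirectionally against DMSO controls.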

[11] = ATG_RORE_CIS: Attagene CIS-FACTORIAL HepG2 Assay for human RAR-related Orphan Receptor Element (RORE) (AID 2282959); details: HepG2 Attagene cis-factorial RORE reporter, mRNA; actives raise or lower the signal
How it was run: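 Cells were HepG2 carrying transfected cis-regulated reporter constructs, dosed for 24 hours. Total RNA was reverse-transcribed and reporter cDNA amplified, fluorescently labeled and sized by capillary electrophoresis. Activity was fitted bidirectionally relative to DMSO.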

[12] = ATG_Sox_CIS: Attagene CIS-FACTORIAL HepG2 Assay for human SRY-box transcription factor (SOX) (AID 2282960); details: HepG2 Attagene cis-factorial SOX reporter, mRNA; actives raise or lower the signal
How it was run: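 Transient MRTU transfection of HepG2; 24 h compound incubation; TriZol RNA, oligo(dT) RT, PCR, 6-FAM primer extension, HpaI cut, CE. Bidirectional fit, DMSO = baseline.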

[13] = target: Transcription factor Sp1 (Homo sapiens) (UniProt P08047); assay: ATG_Sp1_CIS: Attagene CIS-FACTORIAL HepG2 Assay for human Specificity Protein 1 (Sp1) (AID 2282961); details: HepG2 Sp1 cis-reporter transcription, actives raise or lower the signal
How it was run: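 Endogenous Sp1 activity was gauged in human liver HepG2 cells bearing transfected reporter units under a cis-regulating promoter. After 24 h dosing, reporter mRNA was quantified by RT-PCR with capillary electrophoresis, and activity fitted bidirectionally versus DMSO.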

[14] = ATG_SREBP_CIS: Attagene CIS-FACTORIAL HepG2 Assay for human Sterol Regulatory Element Binding (SREBP) (AID 2282962); details: HepG2 Attagene cis-factorial SREBP reporter, mRNA; actives raise or lower the signal
How it was run: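 Twenty-four hours after chemical dosing of transfected HepG2 cultures, reporter RNA was converted to cDNA, amplified, end-labelled with 6-FAM and resolved by capillary electrophoresis. Responses were fitted relative to DMSO.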

[15] = ATG_TA_CIS: Attagene CIS-FACTORIAL HepG2 Assay for human TA Basal Promoter (AID 2282964); details: HepG2 Attagene CIS-factorial TA basal promoter reporter; actives raise or lower the signal
How it was run: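 Background internal-marker endpoint from a 52-component HepG2 cis-reporter panel. Cells treated 24 h; reporter transcripts quantified via RT-PCR and CE fluorescence against DMSO baseline.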

[16] = ATG_TCF_b_cat_CIS: Attagene CIS-FACTORIAL HepG2 Assay for human T-Cell-Factor with beta-catenin (TCF/b-cat) (AID 2282965); details: HepG2 TCF/beta-catenin cis-reporter transcription, actives raise or lower the signal
How it was run: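 HepG2, transient MRTU transfection, cis-element-driven reporters (endogenous TFs). 24 h compound exposure. Readout: reporter mRNA by RT-PCR + 6-FAM primer extension, HpaI digest, capillary electrophoresis. Gain/loss fit vs DMSO baseline.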

[17] = target: Signal transducer and activator of transcription 3 (Homo sapiens) (UniProt P40763); assay: ATG_STAT3_CIS: Attagene CIS-FACTORIAL HepG2 Assay for human Signal Transducer and Activator of Transcription 3 (STAT3) (AID 2282963); details: HepG2, Attagene cis-factorial STAT3 reporter transcription; actives raise or lower the signal
How it was run: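 Values derive from bidirectional fits relative to DMSO of reporter mRNA levels, measured by RT-PCR with capillary electrophoresis, in HepG2 cells carrying transiently transfected cis-regulated reporter units and exposed 24 h.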

[18] = ATG_M_32_CIS: Attagene CIS-FACTORIAL HepG2 Assay for M32 Transcription Factor (Internal Marker) (AID 2282949); details: HepG2 Attagene cis-factorial M32 reporter, mRNA; actives raise or lower the signal;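 note: background control marker of the multiplexed CIS panel rather than a real target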
How it was run: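 Internal background marker read-out: RT-PCR/capillary electrophoresis fluorescence of reporter transcripts from transiently transfected HepG2 cells after 24 h chemical exposure. Activity fitted bidirectionally relative to DMSO negative control.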

Measured: AC50

Chain of Hypoxia-inducible factor 1-alpha (Homo sapiens) (Q16665 whole entry, looked up): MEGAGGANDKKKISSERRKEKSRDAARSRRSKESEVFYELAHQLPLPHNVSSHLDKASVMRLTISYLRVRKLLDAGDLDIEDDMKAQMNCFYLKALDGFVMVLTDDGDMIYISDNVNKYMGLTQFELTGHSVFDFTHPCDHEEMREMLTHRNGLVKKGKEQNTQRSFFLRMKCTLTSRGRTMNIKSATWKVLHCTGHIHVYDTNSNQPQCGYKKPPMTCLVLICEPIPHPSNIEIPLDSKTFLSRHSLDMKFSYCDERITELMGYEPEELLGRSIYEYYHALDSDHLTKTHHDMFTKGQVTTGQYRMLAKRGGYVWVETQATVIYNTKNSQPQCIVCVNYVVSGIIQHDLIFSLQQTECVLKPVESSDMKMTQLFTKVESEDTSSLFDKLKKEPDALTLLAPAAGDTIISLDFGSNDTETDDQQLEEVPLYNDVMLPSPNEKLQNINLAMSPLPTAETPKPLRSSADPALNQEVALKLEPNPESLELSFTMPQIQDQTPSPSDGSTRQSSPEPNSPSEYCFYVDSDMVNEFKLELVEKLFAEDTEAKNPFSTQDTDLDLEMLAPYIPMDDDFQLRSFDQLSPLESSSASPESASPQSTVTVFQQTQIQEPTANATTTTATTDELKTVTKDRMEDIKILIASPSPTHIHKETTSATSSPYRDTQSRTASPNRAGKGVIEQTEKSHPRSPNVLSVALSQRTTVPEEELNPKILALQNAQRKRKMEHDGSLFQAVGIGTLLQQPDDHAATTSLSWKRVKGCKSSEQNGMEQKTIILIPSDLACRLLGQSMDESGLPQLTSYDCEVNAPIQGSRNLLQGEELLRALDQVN
Chain of Paired box protein Pax-6 (Homo sapiens) (P26367 whole entry, looked up): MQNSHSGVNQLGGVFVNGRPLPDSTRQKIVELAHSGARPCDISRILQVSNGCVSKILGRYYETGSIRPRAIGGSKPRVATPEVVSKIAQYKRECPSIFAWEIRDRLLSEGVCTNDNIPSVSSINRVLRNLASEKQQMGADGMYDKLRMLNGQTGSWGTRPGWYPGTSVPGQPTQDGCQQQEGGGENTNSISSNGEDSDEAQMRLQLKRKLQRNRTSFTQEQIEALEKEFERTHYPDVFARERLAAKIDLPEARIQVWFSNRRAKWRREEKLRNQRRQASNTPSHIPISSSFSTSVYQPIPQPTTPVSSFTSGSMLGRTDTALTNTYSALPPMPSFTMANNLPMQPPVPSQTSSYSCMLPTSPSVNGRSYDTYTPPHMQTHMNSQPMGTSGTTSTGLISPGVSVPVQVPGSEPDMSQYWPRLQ
Chain of Heat shock factor protein 1 (Homo sapiens) (Q00613 whole entry, looked up): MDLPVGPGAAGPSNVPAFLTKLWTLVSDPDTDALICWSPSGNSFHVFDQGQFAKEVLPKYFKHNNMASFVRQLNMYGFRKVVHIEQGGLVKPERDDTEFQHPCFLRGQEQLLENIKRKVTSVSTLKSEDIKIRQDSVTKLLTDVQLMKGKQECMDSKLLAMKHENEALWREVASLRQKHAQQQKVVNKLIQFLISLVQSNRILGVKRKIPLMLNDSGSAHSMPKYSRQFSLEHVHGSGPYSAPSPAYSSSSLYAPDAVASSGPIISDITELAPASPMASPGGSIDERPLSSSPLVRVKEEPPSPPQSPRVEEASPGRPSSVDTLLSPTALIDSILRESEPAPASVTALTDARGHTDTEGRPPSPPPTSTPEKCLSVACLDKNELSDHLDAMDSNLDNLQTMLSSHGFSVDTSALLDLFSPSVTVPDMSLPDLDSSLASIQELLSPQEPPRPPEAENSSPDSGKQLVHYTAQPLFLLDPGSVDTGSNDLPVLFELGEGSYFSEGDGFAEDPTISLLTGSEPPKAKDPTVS
Chain of Hepatocyte nuclear factor 6 (Homo sapiens) (Q9UBC0 whole entry, looked up, the tested form may be a part): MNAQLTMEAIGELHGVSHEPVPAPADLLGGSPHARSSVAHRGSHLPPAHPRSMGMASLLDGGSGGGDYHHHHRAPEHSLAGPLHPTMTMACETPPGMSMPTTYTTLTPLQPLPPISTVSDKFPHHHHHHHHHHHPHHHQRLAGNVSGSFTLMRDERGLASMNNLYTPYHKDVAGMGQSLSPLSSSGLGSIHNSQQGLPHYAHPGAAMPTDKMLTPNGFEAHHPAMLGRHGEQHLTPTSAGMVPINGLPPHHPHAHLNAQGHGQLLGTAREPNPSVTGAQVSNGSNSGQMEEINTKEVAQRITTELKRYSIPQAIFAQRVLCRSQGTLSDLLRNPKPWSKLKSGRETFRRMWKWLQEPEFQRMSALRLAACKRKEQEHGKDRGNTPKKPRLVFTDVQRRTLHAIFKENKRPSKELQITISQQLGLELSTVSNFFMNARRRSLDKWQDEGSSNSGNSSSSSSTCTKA
Chain of Transcription factor Sp1 (Homo sapiens) (P08047 whole entry, looked up): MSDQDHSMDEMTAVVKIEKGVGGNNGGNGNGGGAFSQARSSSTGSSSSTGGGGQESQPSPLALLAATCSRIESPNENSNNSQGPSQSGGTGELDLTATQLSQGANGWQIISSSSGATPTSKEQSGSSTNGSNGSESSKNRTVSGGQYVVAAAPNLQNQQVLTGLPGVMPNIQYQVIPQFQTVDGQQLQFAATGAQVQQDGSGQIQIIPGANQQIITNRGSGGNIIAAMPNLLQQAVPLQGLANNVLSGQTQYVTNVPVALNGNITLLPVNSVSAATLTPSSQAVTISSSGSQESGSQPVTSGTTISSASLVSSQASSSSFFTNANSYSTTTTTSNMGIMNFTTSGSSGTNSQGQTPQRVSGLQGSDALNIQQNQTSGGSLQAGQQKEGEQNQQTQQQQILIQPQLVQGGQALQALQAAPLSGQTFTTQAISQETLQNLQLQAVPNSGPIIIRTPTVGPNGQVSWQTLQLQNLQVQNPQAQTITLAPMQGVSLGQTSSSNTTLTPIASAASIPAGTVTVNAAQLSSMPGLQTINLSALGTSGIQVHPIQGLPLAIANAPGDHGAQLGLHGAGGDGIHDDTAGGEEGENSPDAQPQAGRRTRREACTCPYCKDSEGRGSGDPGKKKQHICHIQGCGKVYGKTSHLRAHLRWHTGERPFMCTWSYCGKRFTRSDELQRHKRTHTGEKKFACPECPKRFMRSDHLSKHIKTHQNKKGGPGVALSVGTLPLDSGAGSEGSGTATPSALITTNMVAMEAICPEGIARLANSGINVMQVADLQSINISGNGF
Chain of Signal transducer and activator of transcription 3 (Homo sapiens) (P40763 whole entry, looked up): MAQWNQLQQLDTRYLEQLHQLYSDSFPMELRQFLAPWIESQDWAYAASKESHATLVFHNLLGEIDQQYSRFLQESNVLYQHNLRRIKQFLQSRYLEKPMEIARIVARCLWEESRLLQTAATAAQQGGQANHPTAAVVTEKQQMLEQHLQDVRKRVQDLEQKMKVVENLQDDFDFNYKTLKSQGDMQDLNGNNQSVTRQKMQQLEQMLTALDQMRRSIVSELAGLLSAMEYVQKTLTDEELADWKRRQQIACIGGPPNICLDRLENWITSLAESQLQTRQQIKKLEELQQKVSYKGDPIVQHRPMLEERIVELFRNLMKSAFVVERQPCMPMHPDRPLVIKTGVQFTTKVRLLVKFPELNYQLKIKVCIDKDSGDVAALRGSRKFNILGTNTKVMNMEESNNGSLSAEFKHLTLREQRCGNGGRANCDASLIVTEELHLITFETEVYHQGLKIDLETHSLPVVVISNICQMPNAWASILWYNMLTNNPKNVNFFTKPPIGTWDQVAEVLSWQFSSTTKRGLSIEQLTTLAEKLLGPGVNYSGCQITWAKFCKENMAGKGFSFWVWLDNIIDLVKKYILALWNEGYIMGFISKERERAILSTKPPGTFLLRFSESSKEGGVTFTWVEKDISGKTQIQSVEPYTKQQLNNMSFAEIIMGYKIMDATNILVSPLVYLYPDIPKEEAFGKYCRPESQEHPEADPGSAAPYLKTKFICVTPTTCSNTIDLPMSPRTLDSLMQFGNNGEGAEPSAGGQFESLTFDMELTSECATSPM

CC(C)(C)c1cc(CCC(=O)NN)cc(C(C)(C)C)c1O
active: [6] 186 µM | [9] 10.2 µM
not listed: [17] | [18]
inactive: all other assays above

O=CCCc1ccccc1
active: [9] 23.6 µM
inactive: [1] | [2] | [3] | [6] | [8] | [13] | [17] | [15] | [16]

O=c1oc(=O)c2cc3c(=O)oc(=O)c3cc12
not listed: [4] | [10]
inactive: all other assays above

C=O
active: [9] 27.7 µM
not listed: [5] | [6] | [10] | [11] | [16]
inactive: all other assays above

O=C=NC1CCC(CC2CCC(N=C=O)CC2)CC1 (configuration not stated)
active: [18] 164 µM | [7] 63.1 µM | [10] 68.9 µM | [11] 69.6 µM | [17] 164 µM | [16] 69.3 µM
not listed: [4] | [5]
inactive: all other assays above

CC(C)=CCC/C(C)=C/COC=O
not listed: [10] | [16] | [18]
inactive: all other assays above

O=C(O)CN(CCN(CC(=O)O)CC(=O)O)CCN(CC(=O)O)CC(=O)O
not listed: [3] | [5] | [12] | [15] | [17]
inactive: all other assays above

COc1ccc(NC(=O)CC(C)=O)cc1
not listed: [5] | [9]
inactive: all other assays above

CC(C)(C)c1n[nH]c(=S)n(N)c1=O
active: [9] 44.2 µM
not listed: [10] | [14] | [18]
inactive: all other assays above

CNC[C@H](O)c1cccc(O)c1
active: [9] 34.2 µM
not listed: [5] | [10] | [11] | [16]
inactive: all other assays above

Fc1c(F)c(F)c(Br)c(F)c1F
active: [9] 46.5 µM
not listed: [5] | [11] | [16]
inactive: all other assays above

CC1(C)OC[C@@H]2O[C@@]3(C(=O)O)OC(C)(C)O[C@H]3[C@@H]2O1
not listed: [5] | [10] | [11]
inactive: all other assays above

CCCCCCCCCCCCCCCCCC(=O)OCC(CC)CCCC (configuration not stated)
not listed: [10] | [15] | [18]
inactive: all other assays above

CCC(=O)OCCC(C)CCC=C(C)C (configuration not stated)
active: [9] 41.1 µM
not listed: [4] | [15] | [16]
inactive: all other assays above

CC1(CO)CN(c2ccccc2)NC1=O (configuration not stated)
not listed: [5] | [11] | [12] | [17]
inactive: all other assays above

CCCc1ccccc1O
active: [9] 56 µM
not listed: [5] | [6] | [10] | [14]
inactive: all other assays above

CC(C)=CCC[C@](C)(O)[C@@H]1CC=C(C)CC1
active: [9] 11.1 µM
not listed: [5] | [18]
inactive: all other assays above

CN1[C@@H]2CC(OC(=O)[C@H](CO)c3ccccc3)C[C@H]1[C@@H]1O[C@@H]12 (some centres not stated)
not listed: [3] | [4] | [5] | [15] | [18]
inactive: all other assays above

CC(C)CCCCCCCOC(=O)c1ccc(C(=O)OCCCCCCCC(C)C)c(C(=O)OCCCCCCCC(C)C)c1
active: [9] 42.7 µM
not listed: [10] | [11] | [18]
inactive: all other assays above

OCCCCCO
active: [9] 76.5 µM
not listed: [4] | [5] | [10] | [12]
inactive: all other assays above

CCCOCC(C)O (configuration not stated)
active: [3] 24.8 µM | [9] 25.5 µM
not listed: [7] | [18]
inactive: all other assays above

CC(C)[C@H]1CC[C@@H](C)CC1=O
active: [9] 61.9 µM
not listed: [4] | [7] | [10] | [15]
inactive: all other assays above

CCCC[n+]1ccccc1
not listed: [5] | [7] | [10]
inactive: all other assays above

O=C(O)c1cccc(C(F)(F)F)c1
not listed: [16] | [18]
inactive: all other assays above

C=C(C)[C@@H]1CCC2=CC(=O)C[C@@H](C)[C@]2(C)C1
active: [9] 2.33 µM
not listed: [4] | [7] | [15]
inactive: all other assays above

Clc1sc(Cl)c(Cl)c1Cl
not listed: [6] | [11] | [18]
inactive: all other assays above

CCN(CC)CCOC(=O)c1ccc(N)cc1
active: [9] 45.9 µM
not listed: [3] | [10]
inactive: all other assays above
